Test results from PMC7862700, “An all-to-all approach to the identification of sequence-specific readers for epigenetic DNA modifications on cytosine”.

Columns and labels:
Experiment in all cases: DAPPL (digital affinity profiling via proximity ligation, sequencing); 10 mM Tris-HCl pH 7.5, 50 mM NaCl, 1 mM DTT, 4% glycerol, room temperature, 30 min; GST-TFs on glutathione beads, 16-mer random dsDNA library, 0.1% formaldehyde crosslink after washing; high values mean tight binding
FLI1 = target: T1, FLI1 (Homo sapiens, UniProt Q01543 1-452); settings: protein: recombinant; tags: N-terminal GST; dsDNA, one strand shown
T1 sequence: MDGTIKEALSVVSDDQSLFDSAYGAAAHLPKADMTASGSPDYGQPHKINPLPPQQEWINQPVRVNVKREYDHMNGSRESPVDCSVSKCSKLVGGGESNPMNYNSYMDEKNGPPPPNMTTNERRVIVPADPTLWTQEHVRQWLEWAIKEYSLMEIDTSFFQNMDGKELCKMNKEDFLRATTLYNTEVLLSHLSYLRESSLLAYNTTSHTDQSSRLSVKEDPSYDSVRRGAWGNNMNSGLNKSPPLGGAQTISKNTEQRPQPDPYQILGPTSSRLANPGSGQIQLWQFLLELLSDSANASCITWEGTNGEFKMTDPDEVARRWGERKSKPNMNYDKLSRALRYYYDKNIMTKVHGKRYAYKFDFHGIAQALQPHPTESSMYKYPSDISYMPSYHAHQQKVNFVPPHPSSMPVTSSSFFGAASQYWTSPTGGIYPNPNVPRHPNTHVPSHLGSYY
Method in brief: (§1)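 Human transcription factors were made in yeast as GST fusions, captured on glutathione beads and barcoded with DNA. With a tag-only sample included, the pool was incubated with 200 nmole of a random double-stranded 16-mer DNA library in Tris/NaCl/DTT/glycerol buffer at room temperature for 30 min, then crosslinked with 0.1% formaldehyde after washing, ligated by proximity, amplified and sequenced. For binding signal, each hexamer's read frequency for a factor is divided by its frequency for the tag-only sample.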

ELK1 = target: T2, ELK1 (Homo sapiens, UniProt P19419 1-428); settings: protein: recombinant; tags: N-terminal GST; dsDNA, one strand shown
T2 sequence: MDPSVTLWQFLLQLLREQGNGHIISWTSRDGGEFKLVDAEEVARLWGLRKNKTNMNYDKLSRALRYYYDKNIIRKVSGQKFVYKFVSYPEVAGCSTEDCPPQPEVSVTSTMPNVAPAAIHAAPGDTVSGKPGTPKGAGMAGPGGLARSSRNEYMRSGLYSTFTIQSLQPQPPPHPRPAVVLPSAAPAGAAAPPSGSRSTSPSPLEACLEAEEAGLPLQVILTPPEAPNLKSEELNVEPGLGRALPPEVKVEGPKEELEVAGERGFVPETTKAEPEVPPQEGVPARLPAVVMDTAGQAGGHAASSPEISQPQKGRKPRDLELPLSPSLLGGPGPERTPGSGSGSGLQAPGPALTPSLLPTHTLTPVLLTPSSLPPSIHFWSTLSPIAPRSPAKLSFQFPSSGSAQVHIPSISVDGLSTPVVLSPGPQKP
Method in brief: as §1

GABPA = target: T3, GABPA (Homo sapiens, UniProt Q06546 1-454); settings: protein: recombinant; tags: N-terminal GST; dsDNA, one strand shown
T3 sequence: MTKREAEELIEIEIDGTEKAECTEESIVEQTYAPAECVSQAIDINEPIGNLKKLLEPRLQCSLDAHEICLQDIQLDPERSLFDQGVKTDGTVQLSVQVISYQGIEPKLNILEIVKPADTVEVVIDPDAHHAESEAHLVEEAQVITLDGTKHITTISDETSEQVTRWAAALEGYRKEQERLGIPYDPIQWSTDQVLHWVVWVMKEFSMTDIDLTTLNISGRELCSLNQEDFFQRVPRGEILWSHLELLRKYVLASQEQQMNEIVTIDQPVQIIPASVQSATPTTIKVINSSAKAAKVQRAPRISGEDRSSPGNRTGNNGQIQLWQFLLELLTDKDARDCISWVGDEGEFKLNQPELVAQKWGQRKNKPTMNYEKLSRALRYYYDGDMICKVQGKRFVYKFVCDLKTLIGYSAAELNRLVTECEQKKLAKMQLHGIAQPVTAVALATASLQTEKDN
Method in brief: as §1

ERG = target: T4, ERG (Homo sapiens, UniProt P11308 1-479); settings: protein: recombinant; tags: N-terminal GST; dsDNA, one strand shown
T4 sequence: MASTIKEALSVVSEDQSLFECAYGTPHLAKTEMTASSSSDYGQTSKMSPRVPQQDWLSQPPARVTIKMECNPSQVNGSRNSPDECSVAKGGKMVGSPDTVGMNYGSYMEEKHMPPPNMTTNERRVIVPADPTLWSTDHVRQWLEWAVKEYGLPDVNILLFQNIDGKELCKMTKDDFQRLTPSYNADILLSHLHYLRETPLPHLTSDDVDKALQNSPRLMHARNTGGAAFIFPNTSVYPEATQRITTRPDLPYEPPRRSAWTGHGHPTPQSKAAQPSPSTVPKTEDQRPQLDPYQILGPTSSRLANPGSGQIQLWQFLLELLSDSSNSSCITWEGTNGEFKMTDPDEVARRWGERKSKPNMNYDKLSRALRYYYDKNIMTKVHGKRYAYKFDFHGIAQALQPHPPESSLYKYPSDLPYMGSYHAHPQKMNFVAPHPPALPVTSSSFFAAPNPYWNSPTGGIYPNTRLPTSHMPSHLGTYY
Method in brief: as §1

ELF1 = ELF1 (Homo sapiens, UniProt P32519 1-619); settings: protein: recombinant; tags: N-terminal GST; dsDNA, one strand shown
Method in brief: as §1

EHF = target: T5, EHF (Homo sapiens, UniProt Q9NZC4 1-300); settings: protein: recombinant; tags: N-terminal GST; dsDNA, one strand shown
T5 sequence: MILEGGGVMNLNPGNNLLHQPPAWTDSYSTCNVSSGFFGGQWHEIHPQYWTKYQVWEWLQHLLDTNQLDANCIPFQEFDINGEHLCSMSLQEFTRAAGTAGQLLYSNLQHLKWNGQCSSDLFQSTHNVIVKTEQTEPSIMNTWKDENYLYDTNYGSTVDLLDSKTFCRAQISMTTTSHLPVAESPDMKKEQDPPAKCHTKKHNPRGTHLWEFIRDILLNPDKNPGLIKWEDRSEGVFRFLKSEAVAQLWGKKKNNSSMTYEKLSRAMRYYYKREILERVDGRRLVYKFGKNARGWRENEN
Method in brief: as §1

SPI1 = SPI1 (Homo sapiens, UniProt P17947 1-270); settings: protein: recombinant; tags: N-terminal GST; dsDNA, one strand shown
Method in brief: as §1

SPIB = SPIB (Homo sapiens, UniProt Q01892 1-262); settings: protein: recombinant; tags: N-terminal GST; dsDNA, one strand shown
Method in brief: as §1

ELK3 = target: T6, ELK3 (Homo sapiens, UniProt P41970 1-407); settings: protein: recombinant; tags: N-terminal GST; dsDNA, one strand shown
T6 sequence: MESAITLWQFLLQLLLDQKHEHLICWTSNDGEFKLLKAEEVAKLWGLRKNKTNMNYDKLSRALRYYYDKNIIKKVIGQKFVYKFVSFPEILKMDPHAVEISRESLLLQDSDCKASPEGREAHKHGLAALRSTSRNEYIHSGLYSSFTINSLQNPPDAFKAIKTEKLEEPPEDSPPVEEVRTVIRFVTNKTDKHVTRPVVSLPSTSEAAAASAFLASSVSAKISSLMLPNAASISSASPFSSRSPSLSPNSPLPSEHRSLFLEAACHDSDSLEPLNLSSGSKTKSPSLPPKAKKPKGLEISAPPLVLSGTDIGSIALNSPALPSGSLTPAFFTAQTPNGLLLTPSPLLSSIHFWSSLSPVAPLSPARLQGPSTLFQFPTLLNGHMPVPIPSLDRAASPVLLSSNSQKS
Method in brief: as §1

FEV = target: T7, FEV (Homo sapiens, UniProt Q99581 1-238); settings: protein: recombinant; tags: N-terminal GST; dsDNA, one strand shown
T7 sequence: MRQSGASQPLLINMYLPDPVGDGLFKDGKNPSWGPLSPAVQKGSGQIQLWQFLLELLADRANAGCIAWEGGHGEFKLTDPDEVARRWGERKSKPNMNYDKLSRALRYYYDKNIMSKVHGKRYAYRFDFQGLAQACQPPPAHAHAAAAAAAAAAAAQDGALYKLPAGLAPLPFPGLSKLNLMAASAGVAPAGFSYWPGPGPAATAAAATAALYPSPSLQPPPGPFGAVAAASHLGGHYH
Method in brief: as §1

ETV5 = ETV5 (Homo sapiens, UniProt P41161 1-510); settings: protein: recombinant; tags: N-terminal GST; dsDNA, one strand shown
Method in brief: as §1

HSF1 = HSF1 (Homo sapiens, UniProt Q00613 1-529); settings: protein: recombinant; tags: N-terminal GST; chain copies: 3; dsDNA, one strand shown
Method in brief: as §1

SPIC = target: T8, SPIC (Homo sapiens, UniProt Q8N5J4 1-248); settings: protein: recombinant; tags: N-terminal GST; dsDNA, one strand shown
T8 sequence: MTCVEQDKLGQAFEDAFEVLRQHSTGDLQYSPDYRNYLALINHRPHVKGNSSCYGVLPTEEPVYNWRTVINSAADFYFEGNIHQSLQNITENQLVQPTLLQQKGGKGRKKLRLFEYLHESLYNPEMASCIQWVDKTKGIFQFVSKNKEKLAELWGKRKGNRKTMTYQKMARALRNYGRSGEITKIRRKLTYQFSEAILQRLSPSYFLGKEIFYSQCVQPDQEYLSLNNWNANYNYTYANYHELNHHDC
Method in brief: as §1

ELF4 = ELF4 (Homo sapiens, UniProt Q99607 1-663); settings: protein: recombinant; tags: N-terminal GST; dsDNA, one strand shown
Method in brief: as §1

ELK4 = target: T9, ELK4 (Homo sapiens, UniProt P28324-2 1-405); settings: protein: recombinant; tags: N-terminal GST; dsDNA, one strand shown
T9 sequence: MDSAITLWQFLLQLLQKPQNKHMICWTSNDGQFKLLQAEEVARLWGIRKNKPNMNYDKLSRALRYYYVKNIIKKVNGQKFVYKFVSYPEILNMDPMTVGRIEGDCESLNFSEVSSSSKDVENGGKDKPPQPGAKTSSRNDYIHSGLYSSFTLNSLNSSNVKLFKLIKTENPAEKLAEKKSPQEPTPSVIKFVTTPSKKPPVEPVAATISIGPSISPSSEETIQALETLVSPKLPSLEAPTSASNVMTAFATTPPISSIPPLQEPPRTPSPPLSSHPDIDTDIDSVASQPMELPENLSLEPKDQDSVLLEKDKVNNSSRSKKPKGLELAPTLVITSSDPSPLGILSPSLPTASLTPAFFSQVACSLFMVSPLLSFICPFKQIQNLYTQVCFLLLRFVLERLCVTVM
Method in brief: as §1

ETV2 = target: T10, ETV2 (Homo sapiens, UniProt O00321 1-342); settings: protein: recombinant; tags: N-terminal GST; dsDNA, one strand shown
T10 sequence: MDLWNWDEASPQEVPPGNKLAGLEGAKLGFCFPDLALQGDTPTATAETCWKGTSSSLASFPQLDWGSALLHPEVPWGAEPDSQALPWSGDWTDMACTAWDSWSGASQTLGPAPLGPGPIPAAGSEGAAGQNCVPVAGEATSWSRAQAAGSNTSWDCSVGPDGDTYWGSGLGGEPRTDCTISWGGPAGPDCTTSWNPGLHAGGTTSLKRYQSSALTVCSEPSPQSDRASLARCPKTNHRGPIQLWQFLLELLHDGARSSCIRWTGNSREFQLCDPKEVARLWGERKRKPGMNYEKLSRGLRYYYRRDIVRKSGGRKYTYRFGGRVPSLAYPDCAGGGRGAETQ
Method in brief: as §1

ELF3 = target: T11, ELF3 (Homo sapiens, UniProt P78545 1-371); settings: protein: recombinant; tags: N-terminal GST; dsDNA, one strand shown
T11 sequence: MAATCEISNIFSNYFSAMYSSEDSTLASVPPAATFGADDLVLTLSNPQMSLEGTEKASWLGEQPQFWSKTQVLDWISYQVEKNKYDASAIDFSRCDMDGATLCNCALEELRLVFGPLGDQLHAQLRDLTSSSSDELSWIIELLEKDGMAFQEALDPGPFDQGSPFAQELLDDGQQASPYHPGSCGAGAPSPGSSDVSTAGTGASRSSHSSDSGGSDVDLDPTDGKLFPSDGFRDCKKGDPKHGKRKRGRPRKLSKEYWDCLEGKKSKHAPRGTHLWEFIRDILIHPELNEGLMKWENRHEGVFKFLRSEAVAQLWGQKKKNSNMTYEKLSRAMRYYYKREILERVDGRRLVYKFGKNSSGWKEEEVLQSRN
Method in brief: as §1

CRX = CRX (Homo sapiens, UniProt O43186 1-299); settings: protein: recombinant; tags: N-terminal GST; dsDNA, one strand shown
Method in brief: as §1

ETV1 = ETV1 (Homo sapiens, UniProt P50549 1-477); settings: protein: recombinant; tags: N-terminal GST; dsDNA, one strand shown
Method in brief: as §1

ETV1, sequence (P50549 whole entry): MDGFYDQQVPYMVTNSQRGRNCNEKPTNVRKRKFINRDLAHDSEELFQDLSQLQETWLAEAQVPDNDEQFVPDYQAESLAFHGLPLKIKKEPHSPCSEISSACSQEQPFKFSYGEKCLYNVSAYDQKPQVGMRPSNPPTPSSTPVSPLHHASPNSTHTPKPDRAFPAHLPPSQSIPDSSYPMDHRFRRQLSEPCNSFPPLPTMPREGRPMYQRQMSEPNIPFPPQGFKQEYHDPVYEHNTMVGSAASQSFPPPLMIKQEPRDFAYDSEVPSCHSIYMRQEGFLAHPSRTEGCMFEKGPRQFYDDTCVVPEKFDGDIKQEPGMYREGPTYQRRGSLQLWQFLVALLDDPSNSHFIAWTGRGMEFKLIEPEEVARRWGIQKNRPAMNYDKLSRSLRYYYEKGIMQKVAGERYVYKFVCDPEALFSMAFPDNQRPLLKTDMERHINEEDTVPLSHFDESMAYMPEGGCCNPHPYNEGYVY
CRX, sequence (O43186 whole entry): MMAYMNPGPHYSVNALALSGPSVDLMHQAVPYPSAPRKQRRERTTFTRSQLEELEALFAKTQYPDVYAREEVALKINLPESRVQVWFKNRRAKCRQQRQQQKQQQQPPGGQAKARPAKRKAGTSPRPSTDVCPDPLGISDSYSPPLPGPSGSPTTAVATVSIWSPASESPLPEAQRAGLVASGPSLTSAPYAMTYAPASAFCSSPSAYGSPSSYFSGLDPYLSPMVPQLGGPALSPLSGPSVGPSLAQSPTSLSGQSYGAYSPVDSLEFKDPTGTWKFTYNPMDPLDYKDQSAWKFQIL
SPIB, sequence (Q01892 whole entry): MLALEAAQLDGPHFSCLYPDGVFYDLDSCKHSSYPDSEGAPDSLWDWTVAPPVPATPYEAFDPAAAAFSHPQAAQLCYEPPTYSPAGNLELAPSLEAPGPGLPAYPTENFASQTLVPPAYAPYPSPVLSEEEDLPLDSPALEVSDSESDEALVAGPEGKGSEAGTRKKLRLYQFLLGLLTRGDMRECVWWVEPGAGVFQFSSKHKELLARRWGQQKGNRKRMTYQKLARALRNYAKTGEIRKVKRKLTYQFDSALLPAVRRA
HSF1, sequence (Q00613 whole entry): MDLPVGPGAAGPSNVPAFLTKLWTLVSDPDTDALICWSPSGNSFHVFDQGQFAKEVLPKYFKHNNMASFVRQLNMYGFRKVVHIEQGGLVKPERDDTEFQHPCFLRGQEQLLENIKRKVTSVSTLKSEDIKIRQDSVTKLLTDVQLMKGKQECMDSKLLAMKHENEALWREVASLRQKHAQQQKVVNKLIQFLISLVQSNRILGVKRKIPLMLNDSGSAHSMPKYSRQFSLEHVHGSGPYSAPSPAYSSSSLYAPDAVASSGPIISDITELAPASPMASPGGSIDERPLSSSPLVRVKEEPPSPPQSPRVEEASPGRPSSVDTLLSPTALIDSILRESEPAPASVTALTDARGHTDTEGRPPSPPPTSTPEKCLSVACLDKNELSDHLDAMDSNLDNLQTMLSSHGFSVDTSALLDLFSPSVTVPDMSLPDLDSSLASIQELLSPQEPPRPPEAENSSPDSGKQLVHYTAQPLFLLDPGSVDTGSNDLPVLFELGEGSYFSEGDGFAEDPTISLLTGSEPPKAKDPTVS
ELF4, sequence (Q99607 whole entry): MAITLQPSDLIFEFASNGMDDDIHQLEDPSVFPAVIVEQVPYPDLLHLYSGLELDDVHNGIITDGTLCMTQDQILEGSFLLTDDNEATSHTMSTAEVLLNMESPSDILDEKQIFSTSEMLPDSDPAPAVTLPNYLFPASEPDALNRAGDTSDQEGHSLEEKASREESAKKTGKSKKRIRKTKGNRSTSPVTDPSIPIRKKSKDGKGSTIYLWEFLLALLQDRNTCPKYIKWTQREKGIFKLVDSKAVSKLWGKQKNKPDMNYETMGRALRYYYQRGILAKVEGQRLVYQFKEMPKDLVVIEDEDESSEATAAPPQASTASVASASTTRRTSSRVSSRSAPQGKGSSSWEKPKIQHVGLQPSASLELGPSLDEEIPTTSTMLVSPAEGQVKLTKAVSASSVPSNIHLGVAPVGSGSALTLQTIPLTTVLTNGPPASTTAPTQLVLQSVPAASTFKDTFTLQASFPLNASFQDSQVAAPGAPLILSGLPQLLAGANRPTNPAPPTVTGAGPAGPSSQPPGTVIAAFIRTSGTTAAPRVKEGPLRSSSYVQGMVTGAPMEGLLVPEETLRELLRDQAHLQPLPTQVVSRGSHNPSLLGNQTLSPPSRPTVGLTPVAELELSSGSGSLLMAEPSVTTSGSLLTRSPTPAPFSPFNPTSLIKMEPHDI
ETV5, sequence (P41161 whole entry): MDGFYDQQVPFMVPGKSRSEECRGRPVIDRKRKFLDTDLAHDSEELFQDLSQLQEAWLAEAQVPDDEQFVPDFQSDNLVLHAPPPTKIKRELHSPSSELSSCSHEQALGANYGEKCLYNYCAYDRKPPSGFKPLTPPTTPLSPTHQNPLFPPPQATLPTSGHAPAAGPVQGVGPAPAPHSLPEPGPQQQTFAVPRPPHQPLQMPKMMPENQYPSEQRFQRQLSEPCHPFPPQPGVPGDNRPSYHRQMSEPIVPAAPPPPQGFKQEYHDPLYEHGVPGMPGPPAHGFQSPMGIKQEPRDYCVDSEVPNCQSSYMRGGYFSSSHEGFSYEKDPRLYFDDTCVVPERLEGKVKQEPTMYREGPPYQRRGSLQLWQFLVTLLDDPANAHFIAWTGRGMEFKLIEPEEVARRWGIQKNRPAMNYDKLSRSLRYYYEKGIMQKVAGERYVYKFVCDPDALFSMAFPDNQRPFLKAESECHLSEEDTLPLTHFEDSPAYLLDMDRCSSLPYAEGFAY
ELF1, sequence (P32519 whole entry): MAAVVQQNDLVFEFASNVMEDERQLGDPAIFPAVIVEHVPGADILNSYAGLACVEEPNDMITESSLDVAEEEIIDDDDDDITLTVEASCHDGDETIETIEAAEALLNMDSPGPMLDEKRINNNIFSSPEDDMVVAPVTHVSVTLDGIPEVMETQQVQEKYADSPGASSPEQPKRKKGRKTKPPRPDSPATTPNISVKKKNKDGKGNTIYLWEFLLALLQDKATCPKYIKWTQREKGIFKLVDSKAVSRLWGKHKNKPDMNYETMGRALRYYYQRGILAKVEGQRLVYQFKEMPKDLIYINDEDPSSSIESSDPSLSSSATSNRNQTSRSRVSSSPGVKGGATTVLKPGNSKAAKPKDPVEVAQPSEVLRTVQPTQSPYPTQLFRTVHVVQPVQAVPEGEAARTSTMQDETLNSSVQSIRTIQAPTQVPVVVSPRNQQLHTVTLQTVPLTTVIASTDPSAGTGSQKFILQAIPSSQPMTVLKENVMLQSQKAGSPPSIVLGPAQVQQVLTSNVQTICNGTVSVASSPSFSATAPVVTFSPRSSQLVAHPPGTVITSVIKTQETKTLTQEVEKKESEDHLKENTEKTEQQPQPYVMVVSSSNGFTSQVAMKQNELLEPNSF

**Q.** What does the source list for TCTACA?
**A.** binding signal (FLI1): 1.12 fold enrichment (6-mer frequency, TF over GST control); binding signal (ELK1): 1.17 fold enrichment (6-mer frequency, TF over GST control); binding signal (GABPA): 1.19 fold enrichment (6-mer frequency, TF over GST control); binding signal (ERG): 1.23 fold enrichment (6-mer frequency, TF over GST control); binding signal (ELF1): 1.28 fold enrichment (6-mer frequency, TF over GST control); binding signal (EHF): 1.25 fold enrichment (6-mer frequency, TF over GST control); binding signal (SPI1): 1.14 fold enrichment (6-mer frequency, TF over GST control); binding signal (SPIB): 1.18 fold enrichment (6-mer frequency, TF over GST control); binding signal (ELK3): 1.23 fold enrichment (6-mer frequency, TF over GST control); binding signal (FEV): 1.2 fold enrichment (6-mer frequency, TF over GST control); binding signal (ETV5): 1.18 fold enrichment (6-mer frequency, TF over GST control); binding signal (HSF1): 1.39 fold enrichment (6-mer frequency, TF over GST control); binding signal (SPIC): 1.44 fold enrichment (6-mer frequency, TF over GST control); binding signal (ELF4): 1.15 fold enrichment (6-mer frequency, TF over GST control); binding signal (ELK4): 1.17 fold enrichment (6-mer frequency, TF over GST control); binding signal (ETV2): 1.18 fold enrichment (6-mer frequency, TF over GST control); binding signal (ELF3): 1.22 fold enrichment (6-mer frequency, TF over GST control); binding signal (CRX): 1.17 fold enrichment (6-mer frequency, TF over GST control); binding signal (ETV1): 1.16 fold enrichment (6-mer frequency, TF over GST control)
